The values below come from PubChem BioAssay (NCATS).

Results filed as inconclusive are left out. Entries that show only a call come without a potency. Values without a mark were called inactive. Active and inactive are the calls of the source. The call rests on the fitted dose curve; in most records, active means well fitted cell-killing curve with a large enough effect; inconclusive means small, poorly fitted or top-dose-only effect, or effect the other way; inactive means flat fitted curve, though single readings scatter.
Potency means the concentration at half of the fitted maximal effect.

The test system of the first assay is HeLa. Put plainly: Primary qHTS to identify gynecologic anti-cancer compounds using libraries of approved drugs and bioactive compounds (AID 1345084). Further: nearly all actives have a fitted effect of over 55% in size. The note with it: Gynecologic cancer cell panel viability, ATPlite luminescence, 48 h; series mostly up to 57.5 µM. An outline of the steps:
(§1)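 Cell viability after 48 h drug treatment, ATPlite luminescence readout; five doses.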
In general terms: In qHTS, concentration-response curves come from the screen itself.
On to `CCCC1(CCC)CCC2(CCN(CCCN(CC)CC)C2)CC1`, for which the Potency is 7.08 µM (active). As for `O=C(NCCCN1CCC2(CC1)OCc1ccccc12)[C@H]1CCCN1Cc1ccccc1`, the Potency entry was “inactive”. For `CC(C)c1cc(-c2ccc(F)c3ccccc23)nc(N)n1`, the Potency entry was “inactive”. For `CC(C)NCCCn1c(Sc2cc3c(cc2I)OCO3)nc2c(N)ncnc21`, the Potency entry is “inactive”.

Take `CC(=O)OC1CC2(C)C(CCC(C)C23Cc2c(O)cc(CO)c(C=O)c2O3)C(C)(C)C1O` (stereo not given): the Potency entry is “inactive”. Still for that read-out and setting: next, `CC(C)Oc1ccc(-c2cnc3c(-c4ccnc5ccccc45)cnn3c2)cc1`: “inactive”. Take `CN(C)C(=O)NC1(c2ccccc2)CCN(CCC[C@]2(c3ccc(Cl)c(Cl)c3)CCCN(C(=O)c3ccccc3)C2)CC1`: the Potency entry is “inactive”.

For the molecule `CC(=O)N[C@H]1[C@H](O[C@H]2CC[C@@]3(C)C(CC[C@]4(C)C3CC=C3C5CC(C)(C)CC[C@]5(C(=O)O)C(O)C[C@]34C)C2(C)C)O[C@H](CO[C@@H]2O[C@H](C)[C@H](O)[C@H](O)[C@H]2O[C@@H]2OC[C@@H](O)[C@H](O)[C@H]2O)[C@@H](O)[C@@H]1O` (stereo not given in full), the activity change, negative = cytotoxicity was 4.55% [at 11.6 µM].

With `Cc1cc(C)nc(SCC(=O)Nc2ncc(Cc3cccc4ccccc34)s2)n1`, the Potency result is “inactive”. Take `COc1cccc(CN(C(=O)CC(C)(C)C)[C@H]2C[C@H](C(=O)N3CCNCC3)N(Cc3ccc4c(c3)OCO4)C2)c1`: the Potency entry was “inactive”.

On to `Fc1ccc(N2CCN(CCC3OCCc4ccccc43)CC2)cc1` (stereo not given), for which the Potency entry was “inactive”. Turning to `O=C(NCc1ccccc1)c1ccc2c(=O)n(-c3cccc(C(F)(F)F)c3)c(=S)[nH]c2c1`, the Potency entry is “inactive”. Still for that read-out and setting: for `CN[C@@H]1[C@H](O[C@H]2[C@H](O[C@@H]3[C@@H](O)[C@H](O)[C@@H](N=C(N)N)[C@H](O)[C@H]3N=C(N)N)O[C@@H](C)[C@]2(O)CO)O[C@@H](CO)[C@H](O)[C@H]1O` the value was “inactive”; for `CC1CCC(=O)CC(SCC(O)C(=O)O)CCC(=O)O1` (stereo not given), “inactive”. In the case of `C=C1CC[C@H]2C(=C)CC[C@H]3C(=C)C(=O)O[C@@H]3[C@@H]12`, the Potency entry is “inactive”. With `C=C1C(=O)O[C@@H]2C=C(COC(C)=O)CC/C=C(\CO)CC[C@@H]12`, the Potency entry was “inactive”.

Turning to `CC(=O)OC1C(=O)C2C3OCC4=C3[C@@](C)(CC[C@@H]4O)CC[C@]2(C)[C@H]1C(C)C` (stereo not given in full), the Potency result is “inactive”.

As for `O=c1[nH]c2cccc(N3CCN(Cc4ccc(-c5ccccc5)cc4)CC3)c2o1`, the Potency entry was “inactive”. Still for that read-out and setting: next, `Cc1nc(Nc2ccc(F)cc2)nc(N2CCc3ccccc3C2C)c1C` (stereo not given): “inactive”; `C[C@@H](O[C@H]1OCCN(Cc2nn(P(=O)(O)O)c(=O)[nH]2)[C@H]1c1ccc(F)cc1)c1cc(C(F)(F)F)cc(C(F)(F)F)c1`: “inactive”; `COC(=O)C[C@H]1[C@]2(C)C3=C(C)[C@H](c4ccoc4)C[C@H]3O[C@@H]2[C@H](O)C2[C@](C)(C(=O)OC)C=CC(=O)[C@@]21C` (stereo not given in full): “inactive”. With `CC(=O)c1ccc2c(c1)[C@H](NC(=O)c1ccc(F)c(Cl)c1)[C@H](O)C(C)(C)O2`, the Potency result is “inactive”. In the case of `CC1OC(OC2C(O)COC(O[C@@H]3[C@@H](O)[C@@H](O)[C@H](OC4C(OC(=O)[C@]56CCC(C)(C)CC5C5=CCC7[C@@]8(C)C[C@H](O)[C@H](OC9OC(CO)C(O)C(O)C9O)[C@@](C)(CO)C8[C@H](O)C[C@@]7(C)[C@]5(C)CC6)OCC(O)C4O)O[C@H]3C)C2O)C(O)C(O)C1O` (stereo not given in full), the activity change, negative = cytotoxicity was -4.81% [at 6.55 µM].

Regarding `Cc1c(C(=O)NCc2cccnc2)nn(-c2ccc(Cl)cc2Cl)c1-c1ccc(Cl)cc1`, the Potency result was “inactive”. Take `C=C1CCC[C@]2(C)CC/C(=C(/CO)C(=O)OC)C[C@@H]12`: the Potency entry was “inactive”. Turning to `CC/C(C)=C/C(=O)OC1C(OC2(C)CCC3C(C4C(C)CCC42)C3(C)C)OC(C)C(O)C1O` (stereo not given), the Potency result is “inactive”. For `CC(C)[C@@H](c1ccc(C(F)(F)F)cc1CN(Cc1cc(C(F)(F)F)cc(C(F)(F)F)c1)c1nnn(C)n1)N1CCC(C(=O)O)CC1`, the Potency result is “inactive”. As to `O=C(O)c1ccc(S(=O)(=O)N(Cc2ccc(OC(F)(F)F)cc2)c2ncc(C(F)(F)F)cc2Cl)cc1`, the Potency result was “inactive”. On the same count and under the same terms, for `COc1ccc(OC)c(-c2ccc(NC(=O)c3ccncc3F)cc2)c1` the value was “inactive”; for `C[C@H]1CC[C@@]2(OC1)O[C@H]1CC3C4CC[C@H]5C[C@@H](O)CC[C@]5(C)C4=CC(=O)[C@]3(C)[C@H]1[C@@H]2C` (stereo not given in full), “inactive”; for `O=C1c2ccc(Nc3ccc(F)cc3F)cc2CCc2ccc(OCC(O)CO)cc21` (stereo not given), “inactive”.

On to `CC1(C)OC[C@H](NC(=O)Nc2ccc(Br)cc2Br)[C@H](c2ccccc2)O1`, for which the Potency entry is “inactive”.

`COc1ccc(C(=O)Nc2c(Cl)cncc2Cl)cc1OC1CCCC1`: the Potency result was “inactive”.

For a further assay, the system named is Hek293T. The description is as above. The note with it: Gynecologic cancer cell panel viability, ATPlite luminescence, 48 h, control line for the selectivity index; series mostly up to 57.5 µM. An outline of the steps:
as §1
(In general: Cellular ATP, detected with luciferase, serves as a proxy for viable cell number.)
For `CCCC1(CCC)CCC2(CCN(CCCN(CC)CC)C2)CC1`, the Potency is 8.91 µM (active). For the molecule `Cn1ncc(Cl)c1-c1cc(C(=O)N[C@H](CN)Cc2cccc(F)c2)sc1Cl`, the Potency is 2.82 µM (active). Same read-out and setting: next, `O=C(NCCCN1CCC2(CC1)OCc1ccccc12)[C@H]1CCCN1Cc1ccccc1`: “inactive”; `CC(C)c1cc(-c2ccc(F)c3ccccc23)nc(N)n1`: “inactive”; `CC(=O)OC1CC2(C)C(CCC(C)C23Cc2c(O)cc(CO)c(C=O)c2O3)C(C)(C)C1O` (stereo not given): “inactive”. Consider `CC(C)Oc1ccc(-c2cnc3c(-c4ccnc5ccccc45)cnn3c2)cc1`, for which the Potency entry was “inactive”. Consider `CC(=O)N[C@H]1[C@H](O[C@H]2CC[C@@]3(C)C(CC[C@]4(C)C3CC=C3C5CC(C)(C)CC[C@]5(C(=O)O)C(O)C[C@]34C)C2(C)C)O[C@H](CO[C@@H]2O[C@H](C)[C@H](O)[C@H](O)[C@H]2O[C@@H]2OC[C@@H](O)[C@H](O)[C@H]2O)[C@@H](O)[C@@H]1O` (stereo not given in full), for which the activity change, negative = cytotoxicity is -2.18% [at 11.6 µM]. For `Cc1cc(C)nc(SCC(=O)Nc2ncc(Cc3cccc4ccccc34)s2)n1`, the Potency result is “inactive”.

Regarding `COc1cccc(CN(C(=O)CC(C)(C)C)[C@H]2C[C@H](C(=O)N3CCNCC3)N(Cc3ccc4c(c3)OCO4)C2)c1`, the Potency entry was “inactive”. For `Fc1ccc(N2CCN(CCC3OCCc4ccccc43)CC2)cc1` (stereo not given), the Potency entry was “inactive”. Same read-out and setting: next, `O=C(NCc1ccccc1)c1ccc2c(=O)n(-c3cccc(C(F)(F)F)c3)c(=S)[nH]c2c1`: “inactive”. For the molecule `CN[C@@H]1[C@H](O[C@H]2[C@H](O[C@@H]3[C@@H](O)[C@H](O)[C@@H](N=C(N)N)[C@H](O)[C@H]3N=C(N)N)O[C@@H](C)[C@]2(O)CO)O[C@@H](CO)[C@H](O)[C@H]1O`, the Potency entry was “inactive”.

As for `CC1CCC(=O)CC(SCC(O)C(=O)O)CCC(=O)O1` (stereo not given), the Potency result was “inactive”.

As to `C=C1CC[C@H]2C(=C)CC[C@H]3C(=C)C(=O)O[C@@H]3[C@@H]12`, the Potency entry is “inactive”. On to `C=C1C(=O)O[C@@H]2C=C(COC(C)=O)CC/C=C(\CO)CC[C@@H]12`, for which the Potency entry was “inactive”.

Regarding `CC(=O)OC1C(=O)C2C3OCC4=C3[C@@](C)(CC[C@@H]4O)CC[C@]2(C)[C@H]1C(C)C` (stereo not given in full), the Potency result is “inactive”. With `O=c1[nH]c2cccc(N3CCN(Cc4ccc(-c5ccccc5)cc4)CC3)c2o1`, the Potency result is “inactive”.

In the case of `Cc1nc(Nc2ccc(F)cc2)nc(N2CCc3ccccc3C2C)c1C` (stereo not given), the Potency result is “inactive”. As for `C[C@@H](O[C@H]1OCCN(Cc2nn(P(=O)(O)O)c(=O)[nH]2)[C@H]1c1ccc(F)cc1)c1cc(C(F)(F)F)cc(C(F)(F)F)c1`, the Potency result is “inactive”. On the same count and under the same terms, next, `COC(=O)C[C@H]1[C@]2(C)C3=C(C)[C@H](c4ccoc4)C[C@H]3O[C@@H]2[C@H](O)C2[C@](C)(C(=O)OC)C=CC(=O)[C@@]21C` (stereo not given in full): “inactive”. Turning to `CC(=O)c1ccc2c(c1)[C@H](NC(=O)c1ccc(F)c(Cl)c1)[C@H](O)C(C)(C)O2`, the Potency result is “inactive”.

With `CC1OC(OC2C(O)COC(O[C@@H]3[C@@H](O)[C@@H](O)[C@H](OC4C(OC(=O)[C@]56CCC(C)(C)CC5C5=CCC7[C@@]8(C)C[C@H](O)[C@H](OC9OC(CO)C(O)C(O)C9O)[C@@](C)(CO)C8[C@H](O)C[C@@]7(C)[C@]5(C)CC6)OCC(O)C4O)O[C@H]3C)C2O)C(O)C(O)C1O` (stereo not given in full), the activity change, negative = cytotoxicity was -17.3% [at 6.55 µM].

For the molecule `Cc1c(C(=O)NCc2cccnc2)nn(-c2ccc(Cl)cc2Cl)c1-c1ccc(Cl)cc1`, the Potency entry is “inactive”. The same measure, in the same setting: for `C=C1CCC[C@]2(C)CC/C(=C(/CO)C(=O)OC)C[C@@H]12` the value was “inactive”. Take `CC/C(C)=C/C(=O)OC1C(OC2(C)CCC3C(C4C(C)CCC42)C3(C)C)OC(C)C(O)C1O` (stereo not given): the Potency entry is “inactive”. In the case of `CC(C)[C@@H](c1ccc(C(F)(F)F)cc1CN(Cc1cc(C(F)(F)F)cc(C(F)(F)F)c1)c1nnn(C)n1)N1CCC(C(=O)O)CC1`, the Potency result was “inactive”.

`O=C(O)c1ccc(S(=O)(=O)N(Cc2ccc(OC(F)(F)F)cc2)c2ncc(C(F)(F)F)cc2Cl)cc1`: the Potency result is “inactive”. `COc1ccc(OC)c(-c2ccc(NC(=O)c3ccncc3F)cc2)c1`: the Potency result is “inactive”. With `C[C@H]1CC[C@@]2(OC1)O[C@H]1CC3C4CC[C@H]5C[C@@H](O)CC[C@]5(C)C4=CC(=O)[C@]3(C)[C@H]1[C@@H]2C` (stereo not given in full), the Potency entry was “inactive”. With `O=C1c2ccc(Nc3ccc(F)cc3F)cc2CCc2ccc(OCC(O)CO)cc21` (stereo not given), the Potency entry was “inactive”. Regarding `CC1(C)OC[C@H](NC(=O)Nc2ccc(Br)cc2Br)[C@H](c2ccccc2)O1`, the Potency result was “inactive”. For the molecule `COc1ccc(C(=O)Nc2c(Cl)cncc2Cl)cc1OC1CCCC1`, the Potency result was “inactive”.
